Structures can show the parent of a compound that is named as a salt.
System: Saccharomyces cerevisiae BY4741 SeMeCo community
Test: z-score of subpopulation abundance vs DMSO median, subpopulation auxotrophic for LU; higher = larger share of this subpopulation than in DMSO controls
Conditions: 10 µM; 24 h; SM minimal medium; subpopulation (auxotrophy): LU
Procedure: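 Fluorescent four-plasmid SeMeCo (self-establishing metabolically cooperating S. cerevisiae BY4741 community; plasmids pH-mRuby2, pL-mWasabi, pU-eCFP, pM-TagRFP657) was grown 24 h in minimal SM medium with each Selleck FDA-approved drug at 10 µM in 384-well plates. Cells were fixed and imaged by high-content confocal microscopy. For each auxotrophic subpopulation (and the prototroph), a z-score gives the deviation from the DMSO vehicle-control population median.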

| SMILES | z-score of subpopulation abundance |
| --- | --- |
| CCc1nn(CCCN2CCN(c3cccc(Cl)c3)CC2)c(=O)n1CCOc1ccccc1 [Nefazodone hydrochloride] | 0.49 |
| c1ccc(C2CN3CCSC3=N2)cc1 (stereo not given) [Tetramisole HCl] | -0.21 |
| NC[C@H]1O[C@H](O[C@H]2[C@H](O)[C@@H](O[C@H]3O[C@H](CO)[C@@H](O)[C@H](N)[C@H]3O)[C@H](N)C[C@@H]2N)[C@H](N)C[C@@H]1O [Tobramycin] | -0.02 |
| OB1OCc2cc(F)ccc21 [Tavaborole (AN-2690)] | 4.22 |
| CC/C(=C(\c1ccccc1)c1ccc(OCCN(C)C)cc1)c1ccccc1 [Tamoxifen Citrate] | 0.35 |
| O=C1NCC2(CCN(CCc3ccccc3)CC2)O1 [Fenspiride HCl] | -0.49 |
| CCn1cc(C(=O)O)c(=O)c2cnc(N3CCNCC3)nc21 [Pipemidic acid] | 0.45 |
| Nc1ccc(S(=O)(=O)Nc2ncccn2)cc1 [Sulfadiazine] | 0.22 |
| OC[C@H]1O[C@H](OCC2O[C@@H](O)[C@H](O)[C@@H](O)[C@@H]2O)[C@H](O)[C@@H](O)[C@H]1O (stereo not given in full) [Melibiose] | 0.81 |
| CC(C)Cc1ccc(C(C)C(=O)O)cc1 (stereo not given) [Ibuprofen Lysine] | -4.01 |
| Cc1cc(NS(=O)(=O)c2ccc(N)cc2)no1 [Sulfamethoxazole] | 0.02 |
| CO[C@H]1O[C@@H]2O[C@@]3(C)CC[C@H]4[C@H](C)CC[C@@H]([C@H]1C)[C@@]24OO3 [Artemether] | -0.14 |
| O=C(O)c1cn(-c2ccc(F)cc2)c2cc(N3CCNCC3)c(F)cc2c1=O [Sarafloxacin HCl] | -0.05 |
| NCc1ccccc1CC(=O)N[C@@H]1C(=O)N2C(C(=O)O)=C(CSc3nnnn3CC(=O)O)CS[C@H]12 [Ceforanide] | 0.89 |
| CO/N=C(\C(=O)N[C@@H]1C(=O)N2C(C(=O)O)=C(COC(N)=O)CS[C@H]12)c1ccco1 [Cefuroxime sodium] | -1.06 |
| NC(=O)OCC(COC(N)=O)c1ccccc1 [Felbamate] | -0.71 |
| CCCCCCCCN=C(N)NC(N)=NCc1ccc(Cl)c(Cl)c1 [Olanexidine Hydrochloride semihydrate] | 2.95 |
| Cc1cc(=O)n(-c2ccccc2)n1C [Antipyrine] | -0.69 |
| C[C@]12CC[C@@H]3c4ccc(O)cc4CC[C@H]3[C@@H]1CCC2=O [Estrone] | 0.11 |
| CC1=C(C(=O)O)N2C(=O)[C@@H](NC(=O)[C@H](N)C3=CCC=CC3)[C@H]2SC1 [Cefradine] | -1.14 |

| SMILES | z-score of subpopulation abundance |
| --- | --- |
| C#C[C@]1(O)CC[C@H]2[C@@H]3CCc4cc(OC5CCCC5)ccc4[C@H]3CC[C@@]21C [Quinestrol] | 1.93 |
| COC(=O)C1=C(C)NC(C)=C(C(=O)OCCN(C)Cc2ccccc2)C1c1cccc([N+](=O)[O-])c1 (stereo not given) [Nicardipine HCl] | 0.72 |
| COCCCC/C(=N\OCCN)c1ccc(C(F)(F)F)cc1 [Fluvoxamine maleate] | -0.03 |
| COc1cccc2c1C(=O)c1c(O)c3c(c(O)c1C2=O)C[C@@](O)(C(C)=O)C[C@@H]3O[C@H]1C[C@H](N)[C@H](O)[C@H](C)O1 [Daunorubicin HCl] | 3.27 |
| CCN1CCN(C(=O)N[C@@H](C(=O)N[C@@H]2C(=O)N3C(C(=O)O)=C(CSc4nnnn4C)CS[C@H]23)c2ccc(O)cc2)C(=O)C1=O [Cefoperazone] | -0.39 |
| O=C(O)CCC(=O)Nc1ccc(S(=O)(=O)Nc2nccs2)cc1 [Succinylsulfathiazole] | -0.4 |
| COc1ccccc1OCC(O)CN1CCN(CC(=O)Nc2c(C)cccc2C)CC1 (stereo not given) [Ranolazine] | -0.55 |
| O=c1[nH]cc(F)c(=O)[nH]1 [Fluorouracil (5-Fluoracil, 5-FU)] | 0.59 |
| C#CCN(C)Cc1ccccc1 [Pargyline hydrochloride] | 1.29 |
| CN1CCCN=C1/C=C/c1cccs1 [Pyrantel Pamoate] | -0.11 |
| NC(CO)(CO)CO [Trometamol] | 0.36 |
| O=c1cc(-c2ccc(O)c(O)c2)oc2cc(O)cc(O)c12 [Luteolin] | 0.96 |
| CC[C@H]1OC(=O)C[C@@H](O)[C@H](C)[C@@H](O[C@@H]2O[C@H](C)[C@@H](O)[C@H](N(C)C)[C@H]2O)[C@@H](CCN2C[C@H](C)C[C@H](C)C2)C[C@@H](C)C(=O)/C=C/C(C)=C/[C@@H]1CO[C@@H]1O[C@H](C)[C@@H](O)[C@@H](OC)[C@H]1OC [Tilmicosin phosphate] | -0.57 |
| Oc1ccc([C@H]2COc3cc(O)ccc3C2)cc1 [Equol] | -0.26 |
| CN1C[C@@H]2C[C@H]1CN2c1cc2c(cc1F)c(=O)c(C(=O)O)cn2C1CC1 [Danofloxacin Mesylate] | -0.89 |
| CCOC(=O)C1=C(COCCN)NC(C)=C(C(=O)OC)C1c1ccccc1Cl (stereo not given) [Amlodipine] | -7.07 |
| CC(=O)O[C@H]1C[C@@H]2CC[C@@H]3[C@H](CC[C@@]4(C)[C@H]3C[C@H]([N+]3(C)CCCCC3)[C@@H]4OC(C)=O)[C@@]2(C)C[C@@H]1N1CCCCC1 [Vecuronium Bromide] | 0 |
| N[C@@H](CCC(=O)O)C(=O)O [(S)-Glutamic acid] | -0.36 |
| C[C@]12CC[C@@H]3c4ccc(O)cc4CC[C@H]3[C@@H]1C[C@@H](O)[C@@H]2O [Estriol] | -0.08 |
| CCC[C@@H]1C[C@@H](C(=O)N[C@@H]([C@H]2O[C@H](SC)[C@H](O)[C@@H](O)[C@H]2O)[C@H](C)Cl)N(C)C1 [Clindamycin HCl] | -0.2 |

Source: the supplement of paper PMC8975748
